Experimental data from PubChem BioAssay.
Calls of active or inactive are those of the source. Unless noted, how the calls were made is not given here.

Legend:
[1] = HepG2 liver cancer cell viability effects, profiling panel, resazurin fluorescence, 24 h, PK04 Diversity Set (AID 1172); conditions: higher = more signal; further: test concentration not given here
[2] = basal S. cerevisiae growth modulation, no modifier, primary screen, OD600, strain BY4716, 24 h, basal condition (AID 1173); conditions: OD600, 24 h, higher = more signal, called active from +8 up or from −8 down
[3] = MM1S myeloma cell viability, profiling panel, resazurin fluorescence, basal, 24 h, PK04 Diversity Set (AID 1174); conditions: higher = more signal, called active from +8 up or from −8 down;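 further: MM1S multiple myeloma cell line; test concentration not given here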
[4] = biological target: Dihydroorotate dehydrogenase (quinone), mitochondrial (Plasmodium falciparum (isolate 3D7)) (UniProt Q08210); test: PfDHODH enzyme inhibitors, primary screen, biochemical, C-terminal His tag, absorbance 600 nm (AID 1175); conditions: DCIP absorbance 600 nm, higher = more signal, called active from +8 up or from −8 down;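 further: recombinant parasite enzyme with a five histidine tag at its C terminus; test concentration not given here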
Dihydroorotate dehydrogenase (quinone), mitochondrial (Plasmodium falciparum (isolate 3D7)), sequence (Q08210 whole entry, looked up): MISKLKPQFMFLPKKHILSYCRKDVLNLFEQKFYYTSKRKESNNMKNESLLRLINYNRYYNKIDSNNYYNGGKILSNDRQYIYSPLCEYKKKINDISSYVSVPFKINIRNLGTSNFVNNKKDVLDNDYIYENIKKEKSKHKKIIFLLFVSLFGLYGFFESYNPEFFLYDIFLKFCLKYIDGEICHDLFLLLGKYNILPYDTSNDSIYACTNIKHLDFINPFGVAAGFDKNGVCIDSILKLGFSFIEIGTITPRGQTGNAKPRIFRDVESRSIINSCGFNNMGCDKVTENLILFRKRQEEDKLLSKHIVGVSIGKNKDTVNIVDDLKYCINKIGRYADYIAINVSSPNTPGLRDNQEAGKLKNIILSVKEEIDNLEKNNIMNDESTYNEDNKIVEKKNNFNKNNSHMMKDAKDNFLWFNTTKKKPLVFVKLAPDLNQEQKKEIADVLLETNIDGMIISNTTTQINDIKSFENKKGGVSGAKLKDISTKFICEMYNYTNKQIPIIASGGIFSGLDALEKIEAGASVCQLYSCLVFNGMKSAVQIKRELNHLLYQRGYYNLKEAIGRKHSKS

[5] = P. aeruginosa biofilm formation inhibitors, primary screen, strain PAO1, LB-PBS medium, absorbance 600 nm (AID 1176); further: test concentration not given here; conditions: P. aeruginosa PAO1 growth/biofilm, A600, 12 h; higher = more signal
[6] = S. cerevisiae RM11-1a growth modifiers, primary screen, strain RM11-1a, OD600, basal, 24 h (AID 1177); conditions: OD600, 24 h, higher = more signal, called active from +8 up or from −8 down;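 further: cultures grown under basal conditions with no added stressor; test concentration not given here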
[7] = E. coli acrAB mutant growth effects, primary screen, E. coli filamentation inducers, strain DRC39, OD650, 24 h (AID 1178); conditions: higher = more signal, called active from +8 up or from −8 down;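 further: growth measured as culture turbidity by optical density at 650 nm; test concentration not given here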
[8] = E. coli acrAB mutant growth effects, primary screen, E. coli filamentation inducers, strain DRC39, OD650, 48 h (AID 1179);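 further: screen aims at cell division blockers that make cells filament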; conditions: E. coli DRC39 delta-acrAB growth, higher = more signal, called active from +8 up or from −8 down
[9] = RPMI8226 myeloma cell viability, profiling panel, resazurin fluorescence, basal, 24 h, PK04 Diversity Set (AID 1180); conditions: higher = more signal;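 further: RPMI8826 multiple myeloma cell line at 5000 cells per well; test concentration not given here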
[10] = biological target: E3 ubiquitin-protein ligase XIAP (Homo sapiens) (UniProt P98170); test: XIAP binders, primary screen, biophysical, small-molecule microarray, fluorescence 635 nm (AID 1181); conditions: small-molecule microarray binding, higher = more signal;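 further: score merges 667 nm emission and signal to noise over triplicate slides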
E3 ubiquitin-protein ligase XIAP (Homo sapiens), sequence (P98170 whole entry, looked up): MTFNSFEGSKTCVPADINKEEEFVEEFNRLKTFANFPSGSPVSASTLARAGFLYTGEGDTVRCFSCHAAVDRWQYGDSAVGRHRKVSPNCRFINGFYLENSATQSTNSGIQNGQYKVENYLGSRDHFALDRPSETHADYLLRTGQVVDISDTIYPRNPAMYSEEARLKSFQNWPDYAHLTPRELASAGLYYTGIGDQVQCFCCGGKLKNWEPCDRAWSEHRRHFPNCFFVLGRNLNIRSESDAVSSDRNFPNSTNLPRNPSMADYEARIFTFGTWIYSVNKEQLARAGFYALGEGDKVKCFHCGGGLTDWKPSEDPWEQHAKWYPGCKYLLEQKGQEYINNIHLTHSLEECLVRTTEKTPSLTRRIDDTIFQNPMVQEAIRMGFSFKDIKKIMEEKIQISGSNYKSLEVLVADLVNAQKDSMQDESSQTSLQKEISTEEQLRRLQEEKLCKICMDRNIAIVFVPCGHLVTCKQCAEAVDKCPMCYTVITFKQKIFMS

| Compound | z-score [1] | z-score [2] | z-score [3] | composite z-score [4] | z-score [5] | z-score [6] | z-score [7] | z-score [8] | z-score [9] | composite z-score [10] |
| --- | --- | --- | --- | --- | --- | --- | --- | --- | --- | --- |
| C=CCN1C(=O)[C@]2(O[C@H](CCO)[C@@H]([Si](C)(C)c3ccc(OC)cc3)[C@@H]2C)c2cc(N3C(=O)c4ccccc4Oc4ccccc43)ccc21 | -5.91 | 0.84 (inactive) | -8.74 (active) | 1.11 (inactive) | 0.106 (inactive) | 4.06 (inactive) | 0.229 (inactive) | -0.757 (inactive) | -6.28 | -0.138 |
| C[C@H]1C2[C@H](Cc3ccccc3)NC(=O)[C@]23C(=O)N[C@@H](Cc2ccccc2)C(=O)N2CCC[C@H]2C(=O)NC/C=C/CC/C=C/C3[C@@H]2O[C@]12C (stereo not given in full) | -0.661 | 0.321 (inactive) | -0.299 (inactive) | -0.0587 (inactive) | 0.355 (inactive) | -0.0615 (inactive) | 0.159 (inactive) | -0.882 (inactive) | -0.39 | -0.0663 |
| CN1C2C=C(c3ccc(CO)cc3)C(C3C(=O)N(C(N)=O)C(=O)C32)C1C1CC1 (stereo not given) | -0.41 | 1.31 (inactive) | -0.611 (inactive) | 0.437 (inactive) | 0.354 (inactive) | 0.718 (inactive) | 0.0605 (inactive) | 0.213 (inactive) | -0.641 | -0.0745 |
| C=C(COC)C(=O)CC[C@H](OC(C)=O)c1ccc(CO)o1 | 0.815 | -0.111 (inactive) | 0.324 (inactive) | -1.28 (inactive) | -0.517 (inactive) | -1.28 (inactive) | 0.581 (inactive) | 0.117 (inactive) | 0.875 | 0.194 |
| COCCCNC(=O)[C@]1(Cc2ccccc2N=[N+]=[N-])N=C(c2ccc(OCCCO)cc2)O[C@@H]1c1ccccc1 | 0.83 | -0.591 (inactive) | -1.25 (inactive) | -0.28 (inactive) | -0.444 (inactive) | -0.029 (inactive) | 2.99 (inactive) | 0.26 (inactive) | -0.953 | 0.267 |
| COc1ccc(CCNC(=O)[C@@H]2c3ccccc3C(=O)N(C(C)C)[C@H]2c2ccc(CO)cc2)cc1 | 0.862 | -0.313 (inactive) | 1.35 (inactive) | 0.261 (inactive) | -0.935 (inactive) | 0.326 (inactive) | 0.364 (inactive) | 0.246 (inactive) | 1.53 | -0.178 |
| CC[C@H]1C2=C3C(CC[C@H]4C(OCc5ccc(F)cc5C(F)(F)F)OC[C@](C)([C@@H]34)N(C(=O)OC(C)(C)C)C2)C(COC(C)=O)C1COC(C)=O (stereo not given in full) | -0.409 | 0.249 (inactive) | -1.04 (inactive) | -0.804 (inactive) | 0.523 (inactive) | 0.348 (inactive) | -1.26 (inactive) | -0.539 (inactive) | -0.866 | 0.48 |
| COc1ccc(C(=O)Nc2cccc(CN3C(=O)[C@]4(O[C@H](CC(=O)N(CCO)Cc5ccccc5)[C@@H]([Si](C)(C)c5ccc(OC)cc5)[C@@H]4C)c4ccccc43)c2)cc1 | -0.754 | 0.404 (inactive) | -1.87 (inactive) | -1.92 (inactive) | 0.769 (inactive) | 3.54 (inactive) | 1.46 (inactive) | 0.852 (inactive) | -1.52 | 1.38 |
| CC(C)c1ccc(NN2C(C(O)C3CCCCC3)C=CC3C(=O)N(c4ccccc4)C(=O)C32)cc1 (stereo not given) | -0.454 | -0.618 (inactive) | -1.12 (inactive) | -0.74 (inactive) | 1.52 (inactive) | 0.409 (inactive) | -0.148 (inactive) | 0.51 (inactive) | -0.675 | 0.0471 |
| CCCCCN1CC=CC23O[C@@H]4/C=C\CCCOC(=O)C4[C@H]2C(=O)N(CCCCCO)[C@@H]3C1=O (stereo not given in full) | 0.809 | -1.17 (inactive) | 1.33 (inactive) | -0.869 (inactive) | 0.0962 (inactive) | -1.08 (inactive) | 0.279 (inactive) | -0.0568 (inactive) | 1.33 | 0.165 |
| O=C1O[C@H](c2ccccc2)[C@H](c2ccccc2)N2[C@H]1[C@@H](C(=O)N1CCN(c3ncccn3)CC1)[C@]1(C(=O)Nc3ccc(C#CC4(O)CCCCCC4)cc31)[C@H]2c1ccc(O)cc1 | 0.596 | -0.436 (inactive) | 0.776 (inactive) | 0.0991 (inactive) | 1.05 (inactive) | 1.82 (inactive) | 0.851 (inactive) | 1.31 (inactive) | 0.995 | -0.0663 |
| COc1cc(Cc2cc3c(c(CCc4ccccc4)n2)[Si](C(C)C)(C(C)C)O[C@H]3c2ccccc2)cc(OC)c1OC | -0.877 | -17.2 (active) | -0.489 (inactive) | -0.435 (inactive) | 0.113 (inactive) | -0.234 (inactive) | -0.264 (inactive) | -0.65 (inactive) | -0.163 | 0.355 |
| C=CCNC(=O)[C@H]1[C@@H]2C(=O)O[C@@H](c3ccccc3)[C@@H](c3ccccc3)N2[C@@H](c2ccc(O)cc2)[C@]12C(=O)Nc1ccccc12 | 0.715 | -0.842 (inactive) | 0.557 (inactive) | 0.776 (inactive) | 1.15 (inactive) | 1.76 (inactive) | 0.691 (inactive) | 0.975 (inactive) | -1.34 | -0.144 |
